This is an account of results in PubChem BioAssay (NCI).

The panel holds about 83,000 compounds, 20% with a hit somewhere; the sample as a whole holds those more often.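 How to read the values: 0–100, growth inhibition (40 = 60% inhibited); 0, no net growth; -100 to 0, cell death (-40 = 40% of starting cells died; -100 = all dead).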 Values without a mark were called inactive. The source made the active and inactive calls. Rule for the calls: active = growth percent below 10; inactive = the rest.

Some test systems named below: NCI-H23 lung; NCI-H226 lung; NCI-H322M lung; HOP-62 NSCLC; NCI-H460 lung; HOP-92 NSCLC; NCI-H522 lung; A549/ATCC NSCLC; 786-0 renal; COLO 205 colon.
What all share (experiment): NCI-60 one-dose screen, 48 h (100 = growth as untreated, 0 = no growth, -100 = all killed)
Holding throughout (details): 10 µM

For the molecule `COc1ccc2c3nc4cc(C)c(C)cc4nc3n(CCN(C)C)c2c1`, the growth in the test with NCI-H23 lung was 8.28% (active); in the test with NCI-H226 lung, 12.1%; in the test on NCI-H322M lung it was 0.682% (active); with HOP-62 NSCLC it was 8.8% (active); with NCI-H460 lung, -50.6% (active); in the test with HOP-92 NSCLC, 27.1%. Moreover, the growth with NCI-H522 lung is -22.4% (active); with A549/ATCC NSCLC, -59.8% (active); in the test on 786-0 renal it was -42.7% (active); in the test with COLO 205 colon it was 62.5%.
`CN(C(=O)c1ccc(C(C)(C)C)cc1)c1sc2c(c1C#N)CCC(=O)C2`: the growth in the test with NCI-H23 lung was -29.1% (active); in the test on NCI-H226 lung, 62.6%; in the test with NCI-H322M lung, 88.4%; in the test with HOP-62 NSCLC, 34.6%; in the test on NCI-H460 lung it was 35.6%; with HOP-92 NSCLC it was 21.9%. For the same molecule, the growth was -45.8% (active) in the test on NCI-H522 lung, 91.5% in the test with A549/ATCC NSCLC, 50.3% with 786-0 renal and 80.7% in the test with COLO 205 colon.
For the molecule `COc1cc(OC(F)(F)F)ccc1C(=O)Nc1sc2c(c1C#N)CCC(=O)C2`, the growth with NCI-H23 lung is 54.5%; with NCI-H226 lung, 87.9%; in the test on NCI-H322M lung, 97.9%; in the test on HOP-62 NSCLC it was 84.8%; with NCI-H460 lung, 100%; in the test with HOP-92 NSCLC, 95.2%. Besides, the growth in the test on NCI-H522 lung was -36.3% (active); in the test with A549/ATCC NSCLC, 93.5%; in the test with 786-0 renal, 97.5%; in the test with COLO 205 colon, 97.8%.
On to `CCOc1ccc(Nc2nc3ccccc3nc2Nc2ccc(OCC)cc2)cc1`, for which the growth was 55.2% with NCI-H23 lung; 85.6% in the test on NCI-H226 lung; 71.3% in the test on NCI-H322M lung; 64.9% in the test on HOP-62 NSCLC; 17.2% with NCI-H460 lung; 27.6% in the test on HOP-92 NSCLC. Moreover, the growth with NCI-H522 lung was 55.9%; in the test on A549/ATCC NSCLC, 41.3%; in the test on 786-0 renal, 32.1%; with COLO 205 colon, 95.9%.
With `COc1ccc(CN2[C@@H](C(=O)NCc3ccc(C(=O)NO)cc3)Cc3c([nH]c4ccccc34)[C@@H]2C)cc1`, the growth is 15.2% with NCI-H23 lung; 45.8% in the test on NCI-H226 lung; 30.5% with NCI-H322M lung; 37.7% in the test with HOP-62 NSCLC; 11.7% with NCI-H460 lung; 2.77% (active) in the test with HOP-92 NSCLC. Besides, the growth in the test on NCI-H522 lung was -5.15% (active); in the test on A549/ATCC NSCLC, 41.6%; in the test with 786-0 renal it was 39.7%; in the test on COLO 205 colon, -12.6% (active).
Regarding `OCCNc1oc(-c2ccccc2)nc1[P+](c1ccccc1)(c1ccccc1)c1ccccc1`, the growth in the test on NCI-H23 lung is 8.3% (active); with NCI-H226 lung it was 1.88% (active); with NCI-H322M lung it was 55.3%; with HOP-62 NSCLC, 24.2%; with NCI-H460 lung it was 5.2% (active); with HOP-92 NSCLC, -22.6% (active). The growth was 2.33% (active) in the test on NCI-H522 lung, 45.8% in the test with A549/ATCC NSCLC, 21.2% with 786-0 renal and -52.8% (active) in the test with COLO 205 colon.
Consider `O=C(CNc1nc(-c2ccccc2)cs1)Nc1ccccc1`, for which the growth with NCI-H23 lung is -86.4% (active); in the test with NCI-H226 lung, -2.46% (active); with NCI-H322M lung it was -96.2% (active); with HOP-62 NSCLC it was -62.9% (active); in the test with NCI-H460 lung, -11.4% (active); with HOP-92 NSCLC, -8.88% (active). Further, the growth is -81.6% (active) with NCI-H522 lung, 7.05% (active) in the test on A549/ATCC NSCLC, -25.5% (active) in the test with 786-0 renal and -83.8% (active) in the test with COLO 205 colon.
Turning to `O=c1c2ccccc2nc(COc2ccccc2)n1/N=C/c1ccc(N2CCCC2)cc1`, the growth was 85% in the test with NCI-H23 lung; 105% in the test on NCI-H226 lung; 91.2% in the test on NCI-H322M lung; 108% with HOP-62 NSCLC; 105% with NCI-H460 lung; 75.5% with HOP-92 NSCLC. Further, the growth in the test with NCI-H522 lung is 81.7%; in the test on A549/ATCC NSCLC it was 92.2%; with 786-0 renal, 92.8%; with COLO 205 colon it was 142%.
On to `COc1ccc2c(c1)N=C(C(=O)O)/C2=C/c1sc(Nc2ccc(O)cc2)nc1O`, for which the growth is 71.6% with NCI-H23 lung; 54.8% in the test with NCI-H226 lung; 92.5% with NCI-H322M lung; 80.9% in the test on HOP-62 NSCLC; 82.3% in the test with NCI-H460 lung; 68.3% in the test on HOP-92 NSCLC. Also, the growth in the test on NCI-H522 lung was 33.7%; in the test with A549/ATCC NSCLC it was 96.2%; in the test on 786-0 renal, 78.9%; in the test with COLO 205 colon, 89.2%.
As to `Cc1ccc(C(=O)Nc2ccc(-n3c(C)nc4c(cnn4-c4ccccc4)c3=O)cc2)cc1`, the growth in the test with NCI-H23 lung is 53.6%; with NCI-H226 lung it was 54.8%; in the test with NCI-H322M lung it was 87.3%; with HOP-62 NSCLC, 78.8%; with NCI-H460 lung it was 75.4%; in the test with HOP-92 NSCLC, 93.3%. Besides, the growth was 71.2% in the test with NCI-H522 lung, 65.8% in the test with A549/ATCC NSCLC, 86.1% in the test on 786-0 renal and 77.4% in the test with COLO 205 colon.
On to `O=c1[nH]c2ccccc2cc1CSc1ccc(Nc2nccc(-c3ccc4ccccc4c3)n2)cc1`, for which the growth with NCI-H23 lung was 18.1%; with NCI-H226 lung, 19%; in the test with NCI-H322M lung, 70.1%; in the test on HOP-62 NSCLC it was 74.7%; with NCI-H460 lung, 24.3%; with HOP-92 NSCLC it was -3.82% (active). The growth in the test on NCI-H522 lung is 71.5%; in the test on A549/ATCC NSCLC, 22.4%; with 786-0 renal it was 51.7%; in the test with COLO 205 colon, 25.3%.
With `COc1cc(C2CC(c3ccccc3)=Nc3c(N)nc(N)nc3N2)ccc1Oc1nc(Nc2ccc(F)cc2)nc(N(C)C)n1` (stereo not given), the growth in the test with NCI-H23 lung is 43.9%; with NCI-H226 lung it was 40.4%; in the test with NCI-H322M lung, 71.7%; in the test on HOP-62 NSCLC, 85.7%; with NCI-H460 lung, 10.6%; in the test on HOP-92 NSCLC it was 16.3%. In addition, the growth in the test with NCI-H522 lung is 65.6%; in the test on A549/ATCC NSCLC, 66.3%; in the test on 786-0 renal it was 43.4%; in the test with COLO 205 colon, 28%.
With `C=CCn1c(SCC(=O)Nc2ccc(C(=O)/C=C/c3ccccc3)cc2)nnc1-c1c[nH]c2ccccc12`, the growth in the test with NCI-H23 lung is 68.3%; in the test with NCI-H226 lung, 35.4%; with NCI-H322M lung it was 79.5%; with HOP-62 NSCLC, 74.1%; in the test with NCI-H460 lung it was 78.6%; in the test with HOP-92 NSCLC, 70.4%. The growth in the test with NCI-H522 lung was 60.6%; in the test with A549/ATCC NSCLC, 63.5%; in the test on 786-0 renal, 79.1%; in the test with COLO 205 colon, 59.7%.
